Sampled rows, rich in hits. Any-hit rate of the full collection: about 2.2%.
CRFBP-R2 block = antagonists of CRF-BP/CRF-R2 complex, primary screen, cell-based, HEK293, calcium dye fluorescence, uHTS; CRF-induced calcium fluorescence; inhibition, % at 11.8 µM; actives 0.59% (n = 350,000); AID 588475, 2011;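 active means inhibition of the ligand-induced calcium signal above about 50% at the single tested concentration, limit read from the data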
CRFR2-BP ag = agonists of CRF-BP/CRF-R2 complex, primary screen, cell-based, HEK293, calcium dye fluorescence, uHTS; CRF-binding protein / CRF receptor 2 complex (human); calcium dye fluorescence (FLIPR); percent of saturating CRF peptide response; activation, % at 13.2 µM; actives 0.46% (n = 350,000); AID 588473, 2011;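 active means activation of at least 50%, plus an integration ratio under a set limit after plate pattern correction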
Myeloid diff MLP = induction of myeloid progenitor differentiation, primary screen, cell-based, flow cytometry, MLPCN library. ER-HoxA9 myeloid progenitors, lysozyme-GFP differentiation. calls only at 10 µM. actives 1% (n = 360,000);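 active means normalized GFP-positive differentiation at or above the plate's own cutoff, the solvent-only control mean plus 3 SD; inconclusive means no clear call, values can overlap the other calls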;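 further: cells exposed to compound for four days before flow analysis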
RTF Ca sens inh = cardiac RTF calcium sensitivity inhibitors, primary screen, biochemical, IANBD-TnC fluorescence, EC70 calcium; Troponin I, cardiac muscle (Homo sapiens) + Troponin T, cardiac muscle (Homo sapiens) + …; inhibition, % at 7.15 µM; IANBD-labeled cardiac RTF, Ca2+ fluorescence; AID 493244, 2011; actives 0.12% (n = 340,000);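 active means inhibition above the mean inhibition of all tested compounds plus 3 SD, cut at about 17% in these data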;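 further: assay run at fixed EC70 calcium of 1.6 mM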
cardiac RTF act = cardiac RTF calcium sensitivity activators, primary screen, biochemical, IANBD-TnC fluorescence, EC20 calcium | Troponin I, cardiac muscle (Homo sapiens) + Troponin T, cardiac muscle (Homo sapiens) + … | IANBD-labeled TnC RTF fluorescence at EC20 calcium; 0% EC20 calcium, 100% full calcium | activation, % at 7.2 µM | actives 0.24% (n = 340,000) | AID 493008, 2010;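 active means activation above the mean over all tested compounds plus 3 SD, cut at about 30% in these data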;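 further: rise in fluorescence read as greater calcium sensitivity of cardiac thin filaments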
Myeloid diff = inducers of myeloid progenitor differentiation, confirmation, cell-based, GFP/Mac1 flow cytometry, cherry pick 01. calls only. actives 2% (n = 2,300). AID 651706, 2012. ER-HoxA9 myeloid progenitors, GFP/Mac1 double-positive flow. shares compounds with Myeloid diff MLP;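 active means share of green or green-and-red cells above 9 and 9% in run 1 or 4 and 3% in run 2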
GFP autofluor = flagged as fluorescent in myeloid differentiation counter-screen; actives 7.4% (n = 2,300); fluorescence response, % (concentration not given with the values); ER-HoxA9 myeloid progenitors, no estrogen, GFP autofluorescence flow cytometry; vehicle wells 0%, positive control 100%; shares compounds with Myeloid diff MLP; AID 651707;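 active means over 5% cells positive for green fluorescent reporter, or over 2% positive for both it and APC stain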
Each line names hits and unclear results; the compound was inactive in the other large screens (follow-up assays come after a bar, where shown).

Nc1ccc(C#Cc2ccc3c(=O)c4ccccc4oc3c2)cc1	none | Myeloid diff active | GFP autofluor inactive
Cc1ccc2cc(C#N)c(SCC(=O)NCC3CCCO3)nc2c1 (stereo not drawn)	none | Myeloid diff inactive | GFP autofluor inactive
CC(=O)Nc1ccc(NC(=O)CCCN2C(=O)C(c3ccccc3)Oc3cccnc32)cc1 (stereo not drawn)	none (no result: RTF Ca sens inh, cardiac RTF act)
O=C(O)Cc1ccc(C(=O)c2ccccc2)s1	none
CC(C)=CC(=O)N1CC[C@@H](N2CCN(c3ccccc3F)CC2)[C@H](O)C1	none
CCOC(=O)c1c(NC(=S)Nc2ccc(Cl)cc2)sc2c1CCN(C)C2	Myeloid diff MLP active | Myeloid diff inactive | GFP autofluor 47
N#CCCN(NC(=O)OCc1ccccc1)C(=O)OCc1ccccc1	none
Cc1cc(NC(=O)c2ccc3sc([C@@H]4O[C@H](CO)[C@H](O)[C@H](O)[C@H]4O)nc3c2)n(C)n1	none (no result: CRFBP-R2 block, CRFR2-BP ag, RTF Ca sens inh, cardiac RTF act)
COc1cccc(C(=O)Nc2ccc(NC(C)=O)cn2)c1	none | Myeloid diff inactive | GFP autofluor inactive
Cc1ccccc1S(=O)(=O)N1CCN(c2ccc3c(c2)C2CC3CCN2C(=O)OCc2ccccc2)CC1 (stereo not drawn)	none (no result: CRFBP-R2 block, CRFR2-BP ag, RTF Ca sens inh, cardiac RTF act)
COc1ccccc1-c1ccc2c(c1)O[C@@H](CN(C)C(=O)Nc1cccc(F)c1)[C@H](C)CN([C@H](C)CO)S2(=O)=O	none (no result: RTF Ca sens inh, cardiac RTF act) | Myeloid diff inactive | GFP autofluor inactive
CC(C(=O)Nc1c2c(cc3c1CCC3)CCC2)N1CCCC1 (stereo not drawn)	none
CC(O)C(NS(=O)(=O)c1ccc(Cl)cc1)C(=O)OCCOc1ccc(F)cc1 (stereo not drawn)	none (no result: RTF Ca sens inh, cardiac RTF act)
Cc1ccc2nc3c(cc(C(=O)NCCN4CCOCC4)c(=N)n3CCCN3CCOCC3)c(=O)n2c1	none (no result: Myeloid diff MLP)
NC(=S)Nc1cccc2cc3ccccc3cc12	Myeloid diff MLP active | Myeloid diff inactive | GFP autofluor 14
COc1ccc2nc(NC(=O)c3ccc([N+](=O)[O-])o3)sc2c1	none | Myeloid diff inactive | GFP autofluor inactive
COc1ccc(NC(=O)c2ccc([N+](=O)[O-])o2)cc1	Myeloid diff MLP active | Myeloid diff inactive | GFP autofluor inactive
O=C(CN1C(=O)NC2(CCCCC2)C1=O)Nc1ccccc1Cl	none | Myeloid diff inactive | GFP autofluor inactive
COc1ccc(C)cc1NC(=O)c1ccccc1NS(=O)(=O)c1cccc2cccnc12	none
CCNC1=C(Cl)C(=O)c2ccccc2C1=O	none
O=C(NC1CC1)C1CCN(Cc2cnn(-c3ccccc3)c2-n2cccc2)CC1	Myeloid diff MLP active | Myeloid diff inactive | GFP autofluor inactive
CCOc1ccc(C(=O)C[n+]2cccc3cc(C)ccc32)cc1	Myeloid diff MLP active | Myeloid diff inactive | GFP autofluor 54.0
O=C(COC(=O)c1cccc(O)c1)Nc1ccc(S(=O)(=O)N2CCOCC2)cc1	none
CCCC1=[N+](CC(=O)c2ccc(Br)cc2)CCn2cccc21	none | Myeloid diff inactive | GFP autofluor inactive
Cc1nnc(-n2ncc(C#N)c2N)c2nn(-c3cccc(Cl)c3)c(C)c12	none
COc1ccc(CCNC(=O)c2ccn[nH]2)cc1OC	Myeloid diff MLP active | Myeloid diff inactive | GFP autofluor inactive
Oc1[nH]c2ccccc2c1/C=N/c1nccs1	none | Myeloid diff inactive | GFP autofluor inactive
Cc1ccc(OCCNC(=O)c2ccc(NC(=O)CC3SC(N4CCCC4)=NC3=O)cc2)cc1 (stereo not drawn)	none
COCc1cc(C)nc2sc(C(=O)N3CCCCC3)c(N)c12	none | Myeloid diff inactive | GFP autofluor inactive
CN(C(=O)c1ccc(NC(=O)Cc2cccc(NC(=O)C3CCN(C(=O)c4ccccc4)CC3)c2)cc1)C1CCCC1	none
Cc1nc2ccccc2c(=O)n1N(c1ccccc1)c1ccccc1	none
COc1cc(OC)cc(C(=O)NNC(=O)c2ccccn2)c1	Myeloid diff MLP active | Myeloid diff inactive | GFP autofluor inactive
COc1ccc(F)cc1S(=O)(=O)Nc1ccncc1	none
Cc1ccc(O)c(NC(=O)CCC2CCCCC2)c1	none | Myeloid diff inactive | GFP autofluor inactive
Cc1cc(C)n2nc(SCc3c(F)cccc3Cl)nc2n1	none
O=S(=O)(/C=C/c1ccccc1)N1CCOCC1	none
CN(C)/C(=N\S(=O)(=O)c1ccc(Br)cc1)c1ccccc1	none
CCC(C)(C)NC(=O)C(c1ccc(C)o1)N(C(=O)c1csnn1)c1cccc(F)c1 (stereo not drawn)	none | Myeloid diff inactive | GFP autofluor inactive
Cc1cccc(NC(=O)Nc2nnc([C@H]3C[C@H](O)[C@@H](CO)O3)s2)c1	none (no result: CRFBP-R2 block, CRFR2-BP ag, RTF Ca sens inh, cardiac RTF act)
Nc1c(N(Cc2ccccc2)C(=O)COc2ccc([N+](=O)[O-])cc2)c(=O)[nH]c(=O)n1Cc1ccccc1	none
CC(C)(C)c1ccc(-c2noc(CCC(=O)NCC3CCCO3)n2)cc1 (stereo not drawn)	none | Myeloid diff inactive | GFP autofluor inactive
Cc1c(C(=O)C(C)C)n(C)c2ccccc12	none | Myeloid diff inactive | GFP autofluor inactive
CCN1C(=O)/C(=C\N2CCCCCC2)SC1=S	none
CC1Cc2nc(SCC(=O)N3CCCc4ccccc43)n(C)c(=O)c2S1 (stereo not drawn)	none | Myeloid diff inactive | GFP autofluor inactive
CCCCn1c(=O)[nH]c2c(oc3ccccc32)c1=O	Myeloid diff MLP active | Myeloid diff inactive | GFP autofluor inactive

High-throughput results as filed in PubChem.
